Measurements reported in the supplement of paper PMC6555819.

Legend:
Assay in all cases: PBM binding z-score (relative to random genomic background probes); higher = stronger binding; sequences stand for … in GC…GCGATTGACAGCGTAGAATGAAGG
[1] = tested on: FXR:RXRa (NR concentration 270 nM, RXRa partner concentration 90 nM)
Method in brief: (§1)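 Regression normalization was applied to scanned fluorescence from custom Agilent 4×180K protein-binding microarrays. Before scanning, arrays were incubated 1 h with ligand-free nuclear receptor dimers, and binding was detected with antibodies against each partner (one per run). Binding z-scores use the random background probes as reference.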

[2] = tested on: LXRa:RXRa (NR concentration 270 nM, RXRa partner concentration 90 nM)
Method in brief: as §1

[3] = tested on: LXRa homodimer (NR concentration 270 nM)
Method in brief: as §1

[4] = tested on: LXRb:RXRa (NR concentration 270 nM, RXRa partner concentration 90 nM)
Method in brief: as §1

[5] = tested on: LXRb homodimer (NR concentration 270 nM)
Method in brief: as §1

[6] = tested on: PPARa:RXRa (NR concentration 270 nM, RXRa partner concentration 90 nM)
Method in brief: as §1

[7] = tested on: PPARg:RXRa (NR concentration 180 nM, RXRa partner concentration 90 nM)
Method in brief: as §1

[8] = tested on: PPARg:RXRa 270nM:90nM, anti-RXR (NR concentration 270 nM, RXRa partner concentration 90 nM)
Method in brief: as §1

[9] = tested on: PPARg:RXRa 30nM:10nM, anti-RXR (NR concentration 30 nM, RXRa partner concentration 10 nM)
Method in brief: as §1

[10] = tested on: PPARg:RXRa 90nM:30nM, anti-RXR (NR concentration 90 nM, RXRa partner concentration 30 nM)
Method in brief: as §1

[11] = tested on: PPARg:RXRa DBDmut IVT, anti-RXR (DBD mutation: RXRa K156A/R161A, NR concentration 270 nM, RXRa partner concentration 90 nM)
Method in brief: as §1

[12] = tested on: PPARg:RXRa IVT, anti-PPARg (NR concentration 270 nM, RXRa partner concentration 90 nM)
Method in brief: as §1

[13] = tested on: PPARg DBDmut:RXRa IVT, anti-PPARg (DBD mutation: PPARg1 K132A/R137A, NR concentration 270 nM, RXRa partner concentration 90 nM)
Method in brief: as §1

[14] = tested on: PPARg DBDmut IVT, anti-PPARg (DBD mutation: PPARg1 K132A/R137A, NR concentration 270 nM)
Method in brief: as §1

[15] = tested on: PPARg homodimer (NR concentration 180 nM)
Method in brief: as §1

[16] = tested on: PXR:RXRa (NR concentration 270 nM, RXRa partner concentration 90 nM)
Method in brief: as §1

[17] = tested on: PXR homodimer (NR concentration 270 nM)
Method in brief: as §1

[18] = tested on: RARa:RXR (NR concentration 270 nM, RXRa partner concentration 90 nM)
Method in brief: as §1

[19] = tested on: RARa homodimer (NR concentration 270 nM)
Method in brief: as §1

[20] = tested on: RARb:RXRa (NR concentration 270 nM, RXRa partner concentration 90 nM)
Method in brief: as §1

Sequence	PBM binding z-score [1]	PBM binding z-score [2]	PBM binding z-score [3]	PBM binding z-score [4]	PBM binding z-score [5]	PBM binding z-score [6]	PBM binding z-score [7]	PBM binding z-score [8]	PBM binding z-score [9]	PBM binding z-score [10]	PBM binding z-score [11]	PBM binding z-score [12]	PBM binding z-score [13]	PBM binding z-score [14]	PBM binding z-score [15]	PBM binding z-score [16]	PBM binding z-score [17]	PBM binding z-score [18]	PBM binding z-score [19]	PBM binding z-score [20]
ATCTTTAGGTAAAGTTCAGTGAAAGATCGATAGA	0.994	1.72	1.25	1.18	0.781	1.87	2.25	3.13	1.43	2.95	1.08	1.4	0.514	1.26	0.959	2.02	1.36	1.27	0.483	2.65
TCTATTAGTTGATTAGCGCAACCGAAACAGCGGA	0.828	0.894	0.314	0.663	0.632	0.774	0.0474	2.11	3.89	2.97	2.41	0.138	0.332	0.505	1.14	0.438	0.358	0.258	1.03	0.252
GATACAGGGTCAGCTAGAGGCCAGAGTTTGGAAA	4.24	2.73	-0.116	2.49	-0.678	4.08	3.23	3.01	0.716	2.22	1.39	2.54	0.152	-1.06	3.41	3.41	0.149	4.26	0.417	4.06
ATATGCAGGTTAAGGGTCATTCAGGTTGGTTCGC	5.08	4.8	3.05	4.56	1.17	5.84	9.18	7.85	8.36	8.7	3.94	5.19	0.744	1.06	2.9	5.48	1.82	6.03	1.71	3.6
TCTAGCAGCCCAGAGGGTCACTCAAGAGGTACGG	0.547	0.531	-0.652	1.01	-1.12	1.92	0.566	1.13	1.45	1.2	0.523	-0.253	-0.749	-0.961	0.154	1.3	-0.683	2.44	-0.794	1.81
AGTCAAAGTTCACTAGGTAATGTAAGATTCAGCT	4.99	4.85	2.91	3.07	0.939	4.58	7.06	6.01	3.43	5.25	2.34	4.44	1.59	2.13	2.35	4.01	2.75	3.26	1.29	4.78
CCTGCTAGGGCAATGGTCAGCTAAAGCAGCTCGC	-0.321	-0.261	-0.651	-0.809	-1.23	0.614	1.75	3.28	0.695	2.57	1.55	1.76	-1.07	-1.49	-0.322	-0.655	-0.95	-0.343	-1.1	1.15
TCATATAGGTAAATGCTAGGTGAAAGTCCGATCT	1.23	1.02	0.256	0.834	-0.0467	1.43	1.09	2.44	3.65	3.19	3.92	2.74	1.21	1.03	0.763	0.713	0.387	1.07	1.52	0.642
ATCGAAAGGTCGTGGGGTGAGTATACAGAAAGGC	6.2	4.88	0.955	4.76	2.35	5.78	5.25	5.38	2.16	3.9	1.35	2.93	1.62	1.78	2.39	4.24	1.2	4.98	2.03	4.47
TCTAGTTGGACAAAGGTCACACACTCGAAATGCG	5.55	5.75	3.58	5.38	1.83	6.21	9.82	8.72	9.32	9.4	2.65	5.02	0.884	1.01	4.09	5.7	1.81	6.59	2.98	5.11
CCTACTGGGCCAAAGCTCATTGATTCCAATGCTC	-0.596	-0.522	-0.451	-0.576	-0.796	1.48	2.63	4.26	2.45	3.85	4.44	3.69	-0.419	-0.625	-0.0929	-0.568	-0.291	-0.318	-0.841	-0.251
TCTTGTAGATCAAGCAGGTTAAGGAAGCCTGAGT	0.133	0.211	-0.315	0.139	-0.226	0.674	-0.544	1.08	2.6	1.8	1.51	0.345	0.213	-0.0431	-0.0432	0.142	0.105	0.407	-0.315	0.0755
GGAACGAGGGCAAAGTTGATATCATCTGTCGACG	1.25	0.812	-0.316	0.894	-0.47	3.94	6.68	6.84	6.13	7.1	3.87	4.19	0.622	0.251	0.45	1.18	0.208	1.62	0.254	2.32
CGAATGAGGGCATGAGTTGATAGCAAATGCCGAT	0.504	0.377	-0.461	0.209	-0.511	1.7	1.92	1.99	0.599	1.49	4	3.15	0.455	-0.417	0.0655	0.525	0.166	0.61	-0.437	1.8
TTACCAAGGGGAAGGTCGTTGATCCCTCTGTAGA	0.907	0.734	-0.259	0.976	-0.862	1.38	0.79	2.13	0.461	1.52	-0.147	0.449	-0.647	-0.525	-0.13	0.711	-0.0192	0.899	-0.541	0.811
CCAACTAGGTCACAGAGGTCAAAGTCCGTGCGTA	7.03	6.68	7.62	6.53	2.14	6.53	9.3	7.99	5.85	7.48	8.13	8.5	1.22	2.03	5.09	6.64	11.9	7.08	2.03	5.31
CCTACTGGGCCAAAAAAGTCATTGATGCCGATAA	-0.316	-0.318	-0.289	-0.181	-0.774	0.404	0.271	0.686	-0.0301	0.41	3.32	2.23	-0.158	-0.274	0.205	-0.303	-0.213	-0.0727	-0.0226	0.134
CCTAGCAGGCCAGGGTCCCTCAAGCATTTCGCTT	-0.373	-0.567	-0.782	-0.712	-1.31	-0.381	-0.884	-0.699	-1.41	-0.959	-0.423	-0.501	-1.5	-1.43	-0.522	-0.483	-0.449	-0.227	-0.786	-0.0655
TGAATGAGGGTAAAGATCAGGGAACGTGGCGTCG	0.332	0.35	-0.456	-0.0766	0.875	2.98	4.39	5.94	4.5	6.32	2.27	3.04	0.811	1.2	1.24	-0.131	-0.487	0.239	0.383	0.817
CCTCCTAGGTCAATGGTCAGCTAAAGCAGCTCGC	3.28	2.46	0.212	2.07	0.406	3.53	3.92	5.19	2.32	4.99	3.61	3.53	-0.066	0.119	2.06	1.28	-0.0378	1.98	0.584	3.77
CCTTACGGGTCACTCCAGATTATAGCATCGGAGT	4.83	4.8	-0.0778	2.91	0.399	4.41	3.39	3.43	0.931	2.35	2.52	3.47	0.108	0.192	1.74	2.59	0.423	2.96	0.564	3.75
TCTGCTAGGTTAACGATGGTCAGCTAATCTGCTA	-1.53	0.817	-0.894	-0.156	-0.756	0.393	-0.117	0.909	1.45	1.06	2.11	1.89	-0.412	-0.772	-1.29	-0.232	-0.501	0.0866	-0.99	1.15
CCGACTGGGGCAAAGGGTACCATACTCAGTACGA	-0.124	-0.144	-0.41	0.194	-1.06	3.81	8.34	7.63	6.97	8.88	3.56	4.9	-0.131	-0.788	1.03	-0.113	-0.353	0.544	-0.388	1.11
GCGACTGGGGCAAAGCTGGTTACCATAAGGTTGG	-0.489	-0.411	-0.621	-0.147	-0.966	0.78	0.929	1.26	-0.311	0.816	4.32	3.14	-0.175	-0.912	-0.562	-0.523	-0.799	-0.0421	-0.562	0.598
CATACAGCGTCAGCTAGGCCAGAGTAGGGACGGC	-0.554	-0.839	-0.547	-1.42	-0.647	-1.05	0.332	-0.936	-0.344	-0.884	-0.164	-0.272	-0.28	0.0344	-0.557	-1.3	-0.659	-0.799	-0.655	-0.287
TGTCAAAGTTCAAAGATAACGTAAGTATCCACAC	6.56	6.17	4.28	4.11	2.1	5.01	7.86	6.97	4.95	6.88	-0.252	3.78	1.64	1.45	2.47	4.66	3.83	3.6	1.54	4.92
TCTCGGAGGACACGAACGGTCAGAGCTCGACATC	0.632	0.398	0.0467	-0.277	-0.841	0.0396	0.0784	0.624	1.74	0.89	1.13	-0.161	-0.337	-0.995	-0.693	-0.215	-0.654	-0.0917	-0.739	2.1
TCGAGTAGGTTAATCGGGGCATTCAGCCAACATA	0.0036	0.53	-0.187	0.859	-0.245	1.72	0.726	1.54	1.04	1.31	3.25	3.08	0.341	-0.256	0.811	0.519	-0.134	0.933	-0.986	0.81
GCGACTGGGGCAAAGCAGGTTACGATAAGGTTGG	0.296	-0.117	-0.718	0.363	-0.982	1.47	1.32	1.43	-0.188	0.405	4.13	3.73	-0.523	-0.59	0.215	0.285	-0.433	0.352	-0.129	0.879
